Data taken from PubChem BioAssay.
Potency and affinity values are given separately. The source made the active and inactive calls. How the calls were made is not given here.

test: cytotoxicity in OVCAR8 ovarian cancer cells, dose response, PAX8 project, cell-based, plate reader, dry powder samples (AID 743197); conditions: series mostly up to 35 µM; activity change, negative = cytotoxicity: at the top concentration

| SMILES | activity change, negative = cytotoxicity |
| --- | --- |
| O=C(Nc1ccc(Cl)c(Cl)c1)N[C@@H]1CC[C@H](CCn2cc(C3CCCCC3)nn2)O[C@H]1CO | 2.73% (inactive) |
| C[C@@H]1CCCCO[C@H](CN(C)Cc2ccc(C(F)(F)F)cc2)[C@H](C)CN([C@H](C)CO)C(=O)c2cc(NS(=O)(=O)c3cccs3)ccc2O1 | 4.52% (inactive) |
| C[C@H](CO)N1C[C@H](C)[C@@H](CN(C)S(=O)(=O)c2ccc(Cl)cc2)OCCCC[C@H](C)Oc2ccc(NS(=O)(=O)c3ccc(Cl)cc3)cc2C1=O | 2.41% (inactive) |
| C[C@@H]1CN([C@@H](C)CO)C(=O)Cc2cc(NC(=O)CCC(F)(F)F)ccc2O[C@H]1CN(C)Cc1ccc(-c2ccccc2)cc1 | 19% (inactive) |
| COc1cccc(S(=O)(=O)N2CC[C@H]3[C@@H](CO)N(C)c4ccc(C#Cc5ccc(F)cc5)cc4[C@H]32)c1 | 26.7% (inactive) |
| O=S(=O)(c1ccccc1F)N1CC[C@@H]2[C@@H](CO)Nc3ccc(C4=CCCCC4)cc3[C@@H]21 | 2.38% (inactive) |
| COc1ccc(NC(=O)Nc2ccc3c(c2)C(=O)N([C@@H](C)CO)C[C@@H](C)[C@@H](CN(C)CC2CCCCC2)OCCCC[C@@H](C)O3)cc1 | 12.9% (inactive) |
